The full ranking holds about 33,000 sequences; the median of “e-score” is about -0.053, and the highest 2% start at about 0.38. This excerpt belongs to a sample that is enriched for the highest values.
What follows are sequences tested against T1, SIX1 homeodomain (reference allele) (human, UniProt Q15475 108-198) (assay: universal protein binding microarray; Universal all-10-mer PBM (8x60K, AMADID 030236), 300 nM GST-tagged protein, Alexa Fluor 488 anti-GST; buffer, salt, pH and temperature not stated (as in Berger); high values mean tight binding). Conditions: protein: ivt; tags: N-terminal GST; dsDNA, one strand shown.
T1 sequence: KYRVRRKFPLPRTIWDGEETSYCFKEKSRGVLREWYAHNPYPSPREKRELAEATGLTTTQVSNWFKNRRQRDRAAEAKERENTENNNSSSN
Summary of the method: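 Homeodomains fused to GST were made by in vitro transcription/translation and measured by anti-GST western blot with a recombinant GST standard curve. At 300 nM final concentration, they were applied in duplicate to universal 'all 10-mer' protein binding microarrays (8×60K format).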

Sequence	binding signal
CGTATCGA	0.3978 ± 0.00377 E-score
CAGGGCGA	0.216 ± 0.0603 E-score
AGCTGGAT	0.248 ± 0.0399 E-score
ACCTTATA	0.17 ± 0.0678 E-score
ATATCTGA	0.356 ± 0.0383 E-score
CGTATCCA	0.403 ± 0.0252 E-score
ATACTCGC	0.34 ± 0.069 E-score
CTGCGATA	0.342 ± 0.0342 E-score
ATATGCAG	0.222 ± 0.0653 E-score
GCATATGA	0.167 ± 0.0211 E-score
CCGATCGA	0.264 ± 0.0353 E-score
AGATATTG	0.311 ± 0.0669 E-score
CGTATCAG	0.465 ± 0.00812 E-score
GATCCCAA	0.275 ± 0.0231 E-score
ACGGATCG	0.354 ± 0.0265 E-score
ACACGGGC	0.179 ± 0.0209 E-score
ATACGCAC	0.254 ± 0.00836 E-score
GGATACAA	0.354 ± 0.037 E-score
ATACCTAC	0.385 ± 0.0317 E-score
GTGTCGCA	0.173 ± 0.106 E-score
CGTATAAC	0.204 ± 0.0505 E-score
GAGTGAGA	0.234 ± 0.0134 E-score

Sequence	binding signal
ACGATACG	0.4317 ± 0.000841 E-score
TACTGCTA	0.189 ± 0.0325 E-score
CTATGATA	0.394 ± 0.0185 E-score
CCAGATCC	0.332 ± 0.0766 E-score
AATATCAT	0.381 ± 0.0478 E-score
ACACCCGA	0.294 ± 0.0236 E-score
CGTAGTGA	0.182 ± 0.0165 E-score
GATTAATA	0.301 ± 0.0732 E-score
CCCTATCC	0.359 ± 0.0609 E-score
ATGATCTC	0.327 ± 0.0416 E-score
GTGTCGGA	0.322 ± 0.041 E-score
GGGGATAA	0.311 ± 0.0718 E-score
ATACTTTC	0.16 ± 0.145 E-score
GGGATCTA	0.272 ± 0.0387 E-score
ATGCAATA	0.192 ± 0.0352 E-score
ACTCGGAT	0.38 ± 0.00767 E-score
GATTATTA	0.209 ± 0.0336 E-score
CTATCGAA	0.228 ± 0.0495 E-score
TAATAATA	0.225 ± 0.0789 E-score
ACGGTGTC	0.437 ± 0.0187 E-score
ATAGTACG	0.209 ± 0.0147 E-score
CGCAGATC	0.214 ± 0.00241 E-score

Sequence	binding signal
AGTATATA	0.306 ± 0.0599 E-score
ATACTTTG	0.253 ± 0.096 E-score
GTATCCAC	0.3951 ± 0.00369 E-score
GGTACACC	0.298 ± 0.064 E-score
TACCCCCA	0.243 ± 0.0116 E-score
GAGTATTA	0.261 ± 0.103 E-score
CAGATACA	0.355 ± 0.0318 E-score
ATATCGAC	0.379 ± 0.00832 E-score
ATCTTACC	0.296 ± 0.0402 E-score
ATAGCGGC	0.194 ± 0.00861 E-score
AGATATCC	0.442 ± 0.0272 E-score
CCAGATGA	0.203 ± 0.0127 E-score
TATGCGGA	0.284 ± 0.018 E-score
CCAGATAA	0.234 ± 0.0252 E-score
CACAATAC	0.31 ± 0.0105 E-score
ATATCACC	0.463 ± 0.0204 E-score
ATGGATAC	0.447 ± 0.0217 E-score
ACTGTATC	0.367 ± 0.00948 E-score
CGGTGATC	0.351 ± 0.0309 E-score
CCGTATAC	0.36 ± 0.00586 E-score
CGATGGAG	0.167 ± 0.00841 E-score
GATCCCAC	0.379 ± 0.0379 E-score

Sequence	binding signal
ATATATCG	0.372 ± 0.0566 E-score
ACGTGATA	0.344 ± 0.0436 E-score
GGGTGAGA	0.172 ± 0.0545 E-score
ATCCCGTA	0.342 ± 0.0301 E-score
GATATAGC	0.368 ± 0.0388 E-score
ATCCGGAA	0.295 ± 0.0493 E-score
ATTGATAG	0.288 ± 0.0226 E-score
GATCGCGA	0.3375 ± 0.00196 E-score
CTGTGATA	0.39 ± 0.0381 E-score
ACGTATCA	0.474 ± 0.0189 E-score
GAGATATC	0.442 ± 0.0368 E-score
ACACCGTA	0.344 ± 0.0258 E-score
TGAGATCA	0.33 ± 0.0117 E-score
ATATTATG	0.299 ± 0.0542 E-score
ATGGATCA	0.383 ± 0.00801 E-score
CGTAGATA	0.23 ± 0.0417 E-score
ATATGGCG	0.223 ± 0.0647 E-score
GCTCATCC	0.219 ± 0.00236 E-score
GGTGATGA	0.191 ± 0.0354 E-score
CTACTGTA	0.165 ± 0.0781 E-score
GTATGATA	0.426 ± 0.00336 E-score

From paper PMC10668032, “Altered binding affinity of SIX1-Q177R correlates with enhanced WNT5A and WNT pathway effector expression in Wilms tumor”
